# Screens: PubChem BioAssay, several laboratories
# BoNT-F LC inh = BoNT/F light chain protease inhibitors, primary screen, biochemical, flow cytometry, MLPCN library; Botulinum neurotoxin type F light chain protease (Clostridium botulinum); Multiplex microsphere protease cleavage assay; inhibition, % at 10 µM; 360,000 compounds, 0.22% hits; AID 588497, 2011; in the data active means inhibition above about 35%, passing the limit was not always enough; inconclusive means no clear call, values can overlap the other calls; further: plate controls were buffer without enzyme for full effect and enzyme alone for no effect
# Autofluor counter = counter-screen for toxin protease inhibitors: compound fluorescence; compound autofluorescence counterscreen, microsphere flow cytometry; hits give high values; fluorescence intensity (concentration not given with the values); 360,000 compounds, 3.1% hits; in the data active means fluorescence intensity above about 16000; inconclusive means no clear call, values can overlap the other calls
# FBA Mtb inh = Mtb FBA enzyme inhibitors, primary screen, biochemical, fluorescence, strain H37Rv; AID 588726, 2011; Fructose-bisphosphate aldolase (Mycobacterium tuberculosis (strain ATCC 25618 / H37Rv)), …; 360,000 compounds, 2.3% hits; purified M. tuberculosis FBA, fluorescence read-out; inhibition, % at 1 µM;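 further: 0% = vehicle and 100% = reference inhibitor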
# Target sequence (P9WQA3 whole entry, looked up): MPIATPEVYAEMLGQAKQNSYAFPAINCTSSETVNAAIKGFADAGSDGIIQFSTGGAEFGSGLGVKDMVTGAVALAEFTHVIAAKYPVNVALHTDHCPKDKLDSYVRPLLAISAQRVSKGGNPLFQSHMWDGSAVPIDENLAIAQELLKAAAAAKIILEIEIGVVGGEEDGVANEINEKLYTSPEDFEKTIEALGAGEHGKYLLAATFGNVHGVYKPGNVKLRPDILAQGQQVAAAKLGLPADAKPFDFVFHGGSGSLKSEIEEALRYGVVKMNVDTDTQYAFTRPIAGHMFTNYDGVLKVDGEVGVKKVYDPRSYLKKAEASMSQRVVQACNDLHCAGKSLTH
# BoNT-A LC inh2 = BoNT/A light chain protease inhibitors, primary screen, biochemical, flow cytometry, MLPCN library | multiplex microsphere protease substrate cleavage | inhibition, % at 10 µM | 360,000 compounds, 0.17% hits; in the data active means inhibition above about 30%; inconclusive means no clear call, values can overlap the other calls; further: plate controls were buffer without enzyme for full effect and enzyme alone for no effect
# Anthrax LF prot = Bacillus anthracis LF protease inhibitors, primary screen, biochemical, multiplex microsphere, MLPCN library. Lethal factor (Bacillus anthracis), P15917. multiplex microsphere protease cleavage assay. inhibition, % at 10 µM. 360,000 compounds, 0.12% hits. AID 588501, 2011; in the data active means inhibition above about 30%; inconclusive means no clear call, values can overlap the other calls; further: plate controls were buffer without enzyme for full effect and enzyme alone for no effect
# GDH-TPI counter-1 = GDH-TPI coupling enzyme inhibitors, primary screen, artefact control for M. tuberculosis FBA inhibitor project, biochemical, absorbance, full deck; GDH-TPI coupled enzyme counterscreen, NADH absorbance; inhibition, % at 4.8 µM; 360,000 compounds, 1.2% hits; in the data active means inhibition above about 30%;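 further: 0% = DMSO wells and 100% = wells lacking the enzyme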
# Mtb FBA confirm = M. tuberculosis aldolase blockers, biochemical, fluorescence, strain H37Rv, confirmation | shares compounds with FBA Mtb inh | purified M. tuberculosis FBA, fluorescence read-out | inhibition, % at 1 µM | 5,600 compounds, 78% hits;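 further: 0% = vehicle wells and 100% = reference inhibitor wells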
# GDH-TPI counter-2 = GDH-TPI coupling enzyme inhibitors, artefact control for M. tuberculosis FBA inhibitor project, biochemical, fluorescence, high throughput; shares compounds with FBA Mtb inh; GDH-TPI coupled enzyme counterscreen; inhibition, % at 1 µM; 5,600 compounds, 81% hits; in the data active means inhibition above about 10%
# Starred values were filed as active, the others as inactive; ? = inconclusive; . = no result given; + = active, no number. Only some compounds are listed: those with a hit (about 6.7% of all), similar ones and a draw of the others. Unless noted, no stated cut-off is given here; in the data, active means inhibition above about 27%; inactive means the rest.
SMILES,BoNT-F LC inh,Autofluor counter,FBA Mtb inh,BoNT-A LC inh2,Anthrax LF prot,GDH-TPI counter-1,Mtb FBA confirm,GDH-TPI counter-2
C=C(C)Cn1c(=O)c2c(nc3n2CCN3c2cccc(Cl)c2C)n(C)c1=O,4,3802,0,-1,-1,-8,.,.
COc1ccc2nc(-c3ccccc3)cc(C(=O)OCC(=O)N3CCCCC3)c2c1,-3,3719,87*,5,2,1,+,+
O=C(Nc1nncs1)Oc1ccccc1,3,3342,0,0,-1,7,.,.
C=CCc1ccc(O)c(-c2cc(CC=C)ccc2O)c1,-7,5753,34*,0,-3,11,86*,63*
Cc1ccccc1OCC(=O)N/N=C/c1ccc2c(c1)OCCO2,-3,6860,1,0,-5,3,.,.
COC(=O)CN(c1ccc(C)c(Cl)c1)S(C)(=O)=O,10,4039,0,0,2,-9,.,.
CC(=O)Nc1ccc(NC(=O)C/C(C)=N/NC(=O)c2cccc3ccccc23)cc1,5,4043,-3,1,-6,-3,.,.
O=C(NCCCN1CCOCC1)c1ccc2c(c1)N(Cc1ccc(F)cc1)CCS2,3,5578,94*,0,0,11,178*,134*
CCOC(=O)c1sc(N(C)C)nc1-c1ccccc1,-30,4900,39*,-1,-3,14,136*,97*
O=C(NC1CCS(=O)(=O)C1)c1cc2c(=O)n3ccccc3nc2n1Cc1ccccc1 (stereo unspecified),-3,3367,102*,0,0,22,+,196*
Cc1c(C(=O)O)cccc1-n1c(C)cc(C=O)c1C,3,4404,1,0,3,2,.,.
Cc1ccc(C2NC(=O)c3ccccc3N2)c(C)c1 (stereo unspecified),-6,3842,62*,0,3,6,80*,61*
NC(=O)c1sc2nc(-c3cccs3)ccc2c1N,2,3792,76*,10,-2,25,62*,56*
Cc1cccc(-c2nc(C#N)c(NCc3ccco3)o2)c1,?,3928,48*,0,0,5,165*,135*
Cn1c(=O)n(Cc2ccc(F)cc2)c(=O)c2c1nc1n2CCCN1C1CCCCC1,10,4887,29*,0,-3,1,154*,147*
COc1ccc(C(C)C)cc1S(=O)(=O)N1CCC(C(=O)NCc2cccnc2)CC1,2,5486,0,1,1,2,.,.
COc1ccc(N2CCN(C(=O)C3CCCN(S(=O)(=O)c4c(C)noc4C)C3)CC2)cc1 (stereo unspecified),-1,4425,-4,0,0,7,.,.
CCOC(=O)c1ccc(N2C=C(C(=O)OC)C(c3cccc(O)c3)C(C(=O)OC)=C2)cc1,-2,3603,111*,-1,-6,7,97*,81*
O=C(NCCCN1CCOCC1)c1cc2c([nH]c3ccccc32)c(-c2cccc(Br)c2)n1,4,4064,21,0,-3,6,.,.
c1ccc(Oc2ccc(-c3ccnc4nc(N5CCOCC5)nn34)cc2)cc1,-1,3540,42*,0,5,17,+,+
CC(=O)Nc1ccccc1NS(=O)(=O)c1cccc([N+](=O)[O-])c1,-6,3160,99*,0,1,5,+,175*
CC1(C)CC(=O)C(C2C3=C(CC(C)(C)CC3=O)Oc3ccccc32)=C(O)C1 (stereo unspecified),3,2857,2,0,0,-1,.,.
CCCc1cc(=O)oc2cc(C)cc(OCC(=O)NCCN3CCOCC3)c12,-3,6578,67*,-2,2,2,0,-4
CCCCn1nc2cc(C(=O)NCc3ccco3)ccc2c1OCC,-5,2911,27*,0,-9,10,-3,-5
CC(=O)OC[C@H]1O[C@@H](Sc2cccc3cccnc23)[C@H](OC(C)=O)[C@@H](OC(C)=O)[C@@H]1OC(C)=O,22,2137,28*,2,-1,10,57*,60*
SMILES,BoNT-F LC inh,Autofluor counter,FBA Mtb inh,BoNT-A LC inh2,Anthrax LF prot,GDH-TPI counter-1,Mtb FBA confirm,GDH-TPI counter-2
N#C/C(=C\c1cccc(Cl)c1)c1n[nH]c(Cn2cncn2)n1,0,2803,39*,0,1,5,57*,43*
OC[C@@H]1[C@@H](c2ccc(F)cc2)C(c2ccccc2)=NN1c1ccccc1,-5,3973,29*,1,-1,7,48*,45*
COc1ccc(-c2nc3n(c(=O)c2C#N)CCS3)cc1,-6,4152,28*,-1,-4,7,32*,28*
O=C(c1ccc2nc3ccc(Cl)cc3c(=O)n2c1)N1CCC2(CC1)OCCO2,2,19917*,40*,3,1,20,+,+
COc1ccc(/C=N/Nc2nc3ccccc3o2)cc1O,-10,3047,-2,-1,-3,28,.,.
O=C(O)CCc1nn2c3ccccc3n(CC(=O)O)c2nc1=O,-4,4011,24,0,-9,19,.,.
CNC(=O)/C(C#N)=C/c1c(N2CCN(c3ccccc3)CC2)nc2c(C)cccn2c1=O,-16,2941,37*,-1,-4,14,-6,-3
Cc1ccc2nc(-c3ccc(NC(=O)CSc4nc(N)cc(=O)[nH]4)cc3)sc2c1,6,3947,37*,0,-4,24,73*,42*
COc1ccccc1-c1oc2ccccc2c1C#CC(C)(C)O,-4,4241,55*,-1,-9,14,+,+
COc1ccc(C2CC(c3ccccc3)=NN2c2ccc(Cl)c(C(=O)O)c2)cc1 (stereo unspecified),-9,4766,86*,0,-1,7,+,+
CC(=O)c1cccc(NC(=S)NC(=O)CC(C)C)c1,8,14360,1,?,-8,7,.,.
COc1ccc2c(c1)c1c(c(=O)n(-c3ccc(C)cc3)c(=O)n1CC(=O)NCC1CCCO1)n2C (stereo unspecified),5,3748,29*,0,2,-15,38*,27*
O=C(Cc1cccc2ccccc12)Nc1ccccc1,-3,6115,4,1,0,-3,.,.
O=C(N/N=C/c1ccc2c(c1)OCO2)c1ccc2c(c1)OCO2,2,5502,-2,-2,-1,16,.,.
